Source: PubChem BioAssay
Values without a mark were called inactive. Entries that show only a call come without a potency. For part of these data: Potency and affinity values are given separately. Active and inactive are the calls of the source. Unless noted, no rule for the calls is given here.

Experiments:
[1] = antimalarial activity against Dd2 strain (AID 2302;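 active = growth inhibition above 50% at the single 2 µM test dose, taken to imply half-maximal potency below 2 µM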); details: P. falciparum Dd2 in RBCs, LDH growth readout, 72 h; at 2 µM; stronger effect = higher value
[2] = HepG2 cytotoxicity, primary screen, cytotoxicity control for P. falciparum antimalarial project, cell-based, ATP luminescence (AID 2303;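 active = inhibition above 50%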); details: HepG2 viability, 24-48 h, at 10 µM, stronger effect = higher value
[3] = target: L-lactate dehydrogenase (Plasmodium falciparum (isolate CDC / Honduras)) (UniProt Q27743); experiment: PfLDH activity inhibition – cell lysate, 3D7 strain, counter-screen for P. falciparum growth inhibition project (AID 2304); details: P. falciparum 3D7 crude extract, LDH APAD/NBT absorbance; at 2 µM; stronger effect = higher value
[4] = inhibition of 3D7 malaria parasite growth – strain 3D7 (AID 2306); details: P. falciparum 3D7 erythrocytic growth, LDH absorbance, 72 h; at 2 µM; stronger effect = higher value
[5] = target: Calcium-dependent protein kinase 1 (Plasmodium falciparum (isolate 3D7)) (UniProt P62344); experiment: PfCDPK1 kinase inhibitors, biochemical, TCAMS library (AID 1159585; cut-off not given, nearly all actives have IC50 up to about 0.98 µM;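 also: inhibitors leave more ATP so luminescence rises with inhibition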); details: recombinant PfCDPK1, Kinase-Glo ATP depletion luminescence
[6] = target: Plasmodium falciparum protein kinase 6 (PK6, PF3D7_1337100) (UniProt Q8IDW1); experiment: PfPK6 kinase inhibitors, biochemical, TCAMS library (AID 1159586); details: recombinant PfPK6, Kinase-Glo ATP depletion luminescence
[7] = target: Protein kinase 7 (PK7), Plasmodium falciparum 3D7 (PF3D7_0213400) (UniProt Q7YTF7); experiment: inhibition of Plasmodium PK7 catalytic activity – biochemical, TCAMS antimalarial set, Kinase-Glo luminescence (AID 1159587); details: recombinant PfPK7, Kinase-Glo ATP depletion luminescence
[8] = target: Calcium-dependent protein kinase 4 (Plasmodium falciparum (isolate 3D7)) (UniProt Q8IBS5); experiment: PfCDPK4 kinase inhibitors, biochemical, TCAMS library (AID 1159588; cut-off not given, nearly all actives have IC50 up to about 0.91 µM); details: recombinant PfCDPK4, Kinase-Glo ATP depletion luminescence
Calcium-dependent protein kinase 4 (Plasmodium falciparum (isolate 3D7)), sequence (Q8IBS5 whole entry, looked up): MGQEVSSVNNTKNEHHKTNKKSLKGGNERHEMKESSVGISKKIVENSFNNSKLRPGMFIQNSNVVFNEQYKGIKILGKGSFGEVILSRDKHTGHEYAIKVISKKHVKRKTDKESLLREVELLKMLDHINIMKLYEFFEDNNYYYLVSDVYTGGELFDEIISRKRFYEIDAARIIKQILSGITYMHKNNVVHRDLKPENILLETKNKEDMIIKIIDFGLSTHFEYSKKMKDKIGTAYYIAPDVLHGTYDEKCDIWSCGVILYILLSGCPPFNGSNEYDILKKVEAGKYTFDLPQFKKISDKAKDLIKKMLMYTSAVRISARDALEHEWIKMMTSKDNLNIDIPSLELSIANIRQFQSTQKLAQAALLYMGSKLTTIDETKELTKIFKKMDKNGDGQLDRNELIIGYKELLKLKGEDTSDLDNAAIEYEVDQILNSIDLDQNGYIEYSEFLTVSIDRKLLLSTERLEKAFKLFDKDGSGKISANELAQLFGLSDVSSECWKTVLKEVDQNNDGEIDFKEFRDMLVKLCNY

L-lactate dehydrogenase (Plasmodium falciparum (isolate CDC / Honduras)), sequence (Q27743 whole entry, looked up): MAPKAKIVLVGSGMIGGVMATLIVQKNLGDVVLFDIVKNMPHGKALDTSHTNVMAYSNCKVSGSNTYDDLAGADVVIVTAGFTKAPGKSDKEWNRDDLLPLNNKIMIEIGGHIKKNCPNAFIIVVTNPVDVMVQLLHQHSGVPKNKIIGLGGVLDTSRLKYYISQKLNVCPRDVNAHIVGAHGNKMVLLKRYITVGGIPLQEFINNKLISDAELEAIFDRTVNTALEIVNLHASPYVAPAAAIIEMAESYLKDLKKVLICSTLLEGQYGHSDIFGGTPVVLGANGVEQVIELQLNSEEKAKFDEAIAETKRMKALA
Calcium-dependent protein kinase 1 (Plasmodium falciparum (isolate 3D7)), sequence (P62344 whole entry, looked up): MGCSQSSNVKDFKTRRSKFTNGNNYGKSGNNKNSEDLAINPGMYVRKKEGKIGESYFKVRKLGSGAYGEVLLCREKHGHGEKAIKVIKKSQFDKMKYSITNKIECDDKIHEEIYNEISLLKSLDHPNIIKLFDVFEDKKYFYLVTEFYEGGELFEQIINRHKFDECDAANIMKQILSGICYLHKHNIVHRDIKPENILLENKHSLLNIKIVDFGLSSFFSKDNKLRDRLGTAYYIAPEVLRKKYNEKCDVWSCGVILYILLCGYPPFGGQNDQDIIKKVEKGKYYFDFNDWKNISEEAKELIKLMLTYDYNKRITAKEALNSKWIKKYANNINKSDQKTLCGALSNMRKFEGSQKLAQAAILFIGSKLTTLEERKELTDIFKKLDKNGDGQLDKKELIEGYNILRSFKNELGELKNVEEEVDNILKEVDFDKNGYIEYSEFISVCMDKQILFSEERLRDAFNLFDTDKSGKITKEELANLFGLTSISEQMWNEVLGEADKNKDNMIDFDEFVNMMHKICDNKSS
Plasmodium falciparum protein kinase 6 (PK6, PF3D7_1337100), sequence (Q8IDW1 1-305): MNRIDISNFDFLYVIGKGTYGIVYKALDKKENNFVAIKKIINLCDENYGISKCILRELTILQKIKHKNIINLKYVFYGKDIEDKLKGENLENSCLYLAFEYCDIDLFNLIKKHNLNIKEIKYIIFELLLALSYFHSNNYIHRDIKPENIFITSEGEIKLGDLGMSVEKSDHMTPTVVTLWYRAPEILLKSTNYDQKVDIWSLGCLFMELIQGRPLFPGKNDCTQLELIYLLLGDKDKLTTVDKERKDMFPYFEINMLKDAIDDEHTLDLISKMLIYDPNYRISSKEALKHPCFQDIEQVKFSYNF
Protein kinase 7 (PK7), Plasmodium falciparum 3D7 (PF3D7_0213400), sequence (Q7YTF7 1-343): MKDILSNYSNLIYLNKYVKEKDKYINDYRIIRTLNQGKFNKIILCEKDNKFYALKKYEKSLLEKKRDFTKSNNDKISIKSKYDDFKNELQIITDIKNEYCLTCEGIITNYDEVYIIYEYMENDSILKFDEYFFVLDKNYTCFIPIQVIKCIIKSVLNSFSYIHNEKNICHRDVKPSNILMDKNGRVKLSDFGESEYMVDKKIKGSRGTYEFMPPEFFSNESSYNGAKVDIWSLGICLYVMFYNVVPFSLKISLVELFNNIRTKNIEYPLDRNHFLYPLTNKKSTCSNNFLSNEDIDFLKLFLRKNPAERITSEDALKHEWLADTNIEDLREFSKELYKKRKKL

SMILES	growth inhibition [1]	inhibition [2]	inhibition [3]	growth inhibition [4]	outcome [5]	outcome [6]	outcome [7]	outcome [8]
CCN(CC)c1ccc(C(c2ccc(N(CC)CC)cc2)c2ccc([N+](=O)[O-])cc2)cc1	63% (active)	20%	0%	82% (active)	inactive	inactive	inactive	inactive
O=C(Nc1cccc(C(F)(F)F)c1)c1ccc(S(=O)(=O)NCC2CCN(CC3CCCCC3)CC2)cc1	49%	24%	-4%	100% (active)	inactive	inactive	inactive	inactive
COc1cc(NC(=O)C(c2ccc(Cl)cc2)C(C)C)cc(OC)c1 (configuration not stated)	98% (active)	5%	-3%	99% (active)	inactive	inactive	inactive	inactive
N/C(=N/C(=NCCCCCCN=C(/N=C(/N)Nc1ccc(Cl)cc1)N1CCCCC1)N1CCCCC1)Nc1ccc(Cl)cc1	98% (active)	-7%	0%	100% (active)	inactive	inactive	inactive	inactive
Oc1c(CN2CCCC(C(F)(F)F)C2)cc(Cl)c2ccccc12 (configuration not stated)	53% (active)	23%	4%	94% (active)	inactive	inactive	inactive	inactive
COc1ccc(CNC2Cc3ccccc3C2)cc1-c1ccc(S(=O)(=O)NCCN2CCCC2)c(F)c1	69% (active)	44%	-6%	101% (active)	inactive	inactive	inactive	inactive
CCc1c(CCNCCCCCCNCc2ccc3c(c2CC)OCO3)ccc(OC)c1OC	19%	38%	6%	100% (active)	inactive	inactive	inactive	inactive
Nc1nc(N)c2cc(C#Cc3ccc(-c4ccccc4)cc3)ccc2n1	3%	20%	0%	94% (active)	inactive	inactive	inactive	inactive
CSc1ccc(NC(=O)Nc2cc(C)nc3ccccc23)cc1	23%	7%	1%	100% (active)	inactive	inactive	inactive	inactive
O=C(NC1CCCCC1)N(Cc1ccc(-c2ccc(CNCc3ccc4c(c3)OCO4)cc2)cc1)C1CCN(Cc2ccccc2)CC1	72% (active)	28%	-2%	102% (active)	inactive	inactive	inactive	inactive
COc1ccc2nc3cc(Cl)ccc3c(NCCc3ccccc3)c2c1	82% (active)	-1%	8%	94% (active)	inactive	inactive	inactive	inactive
O=C(Nc1ccc(CN2CCN(S(=O)(=O)c3cccc(Cl)c3)CC2)cc1)c1cccs1	41%	9%	0%	84% (active)	inactive	inactive	inactive	inactive
O=C(NCc1cccc(C(F)(F)F)c1)[C@@H]1CCCN1C(=O)c1ccc(O)c(-c2ccc(Cl)c(Cl)c2)c1	97% (active)	-3%	2%	99% (active)	inactive	inactive	inactive	inactive
Cc1cccc2[nH]c(-c3ccc(-c4cccc(CNCC5CCCO5)c4)s3)nc12 (configuration not stated)	11%	26%	-8%	93% (active)	inactive	inactive	inactive	inactive
COc1cc2c(cc1OC)CN(CCCCc1ccc(NC(=O)c3cc(Cl)cc(Cl)c3)cc1)CC2	4%	21%	-3%	95% (active)	inactive	inactive	inactive	inactive
CCn1ncc2c(N3CCCC3=O)cc(C(=O)N[C@@H](Cc3ccccc3)[C@H](O)CNC(C)(C)c3cccc(C(F)(F)F)c3)cc21	99% (active)	10%	3%	98% (active)	inactive	inactive	inactive	inactive
OC(CNc1ccnc(Nc2cccc(Cl)c2)n1)c1ccc(C(F)(F)F)cc1 (configuration not stated)	61% (active)	13%	5%	101% (active)	inactive	inactive	inactive	inactive
Cc1cc(N[C@@H](Cc2ccccc2)C(=O)NCc2cccc(F)c2)nc(NCCc2cccnc2)n1	40%	18%	-2%	92% (active)	inactive	inactive	inactive	inactive
N#Cc1ccc(-c2ccc(C(=O)NCCCCN3CCC(n4cnc5ccccc54)CC3)cc2)cc1	2%	15%	-3%	94% (active)	inactive	inactive	inactive	inactive
Cn1nccc1C(=O)NCCNCc1cccc(-c2csc(-c3nc4ccccc4[nH]3)c2)c1	2%	30%	0%	101% (active)	inactive	inactive	inactive	inactive

SMILES	growth inhibition [1]	inhibition [2]	inhibition [3]	growth inhibition [4]	outcome [5]	outcome [6]	outcome [7]	outcome [8]
COc1ccc(-n2ccnc2SCC(=O)Nc2cc(C(F)(F)F)ccc2Cl)c(OC)c1	76% (active)	0%	-8%	98% (active)	inactive	inactive	inactive	inactive
Oc1ccc2ncnc(Nc3ccc(OCc4cccc(F)c4)c(Cl)c3)c2c1	30%	24%	2%	100% (active)	inactive	inactive	inactive	inactive
Cc1nc(N2CCC(C)CC2)c2c3c(sc2n1)CCCC3	39%	13%	1%	93% (active)	inactive	inactive	inactive	inactive
NC1=NC2(CCCCC2)N(OCCCCCCCCNc2nc(N)nc(N)n2)C(N)=N1	99% (active)	44%	-5%	96% (active)	inactive	inactive	inactive	inactive
NC(=O)c1sc(-n2cnc3ccccc32)cc1OCc1ccccc1[N+](=O)[O-]	46%	10%	-2%	99% (active)	inactive	inactive	inactive	inactive
COc1ccc(-c2cnc3[nH]cc(-c4ccc(C(=O)O)cc4)c3c2)cn1	99% (active)	35%	-1%	95% (active)	inactive	inactive	inactive	inactive
CN(Cc1cccc(O)c1)C1CCN(c2cc(NC(=O)c3cccc(F)c3)ccn2)CC1	37%	-2%	0%	98% (active)	inactive	inactive	inactive	inactive
O=C(NCC1CCN(C/C=C/c2ccccc2)CC1)Nc1ccc(Oc2ccccc2)cc1	11%	40%	-3%	83% (active)	inactive	inactive	inactive	inactive
N#Cc1ccc(Cn2ccc3c4c(N)nc(N)nc4ccc32)cc1	95% (active)	64% (active)	0%	92% (active)	inactive	inactive	inactive	inactive
Cc1cc(C(F)(F)F)nn1-c1ccc(NC(=O)c2ccco2)cc1	93% (active)	14%	-3%	94% (active)	inactive	inactive	inactive	inactive
CC(C)(C)OC(=O)C1CCCN(Cc2ccc(-c3cccc(-c4nc5ccccc5[nH]4)c3)cc2)C1 (configuration not stated)	27%	37%	4%	93% (active)	inactive	inactive	inactive	inactive
COc1ccc2nccc(N3CCN(CCNCc4ccc5c(n4)NC(=O)CO5)CC3)c2n1	12%	10%	1%	98% (active)	inactive	inactive	inactive	inactive
CS(=O)(=O)c1ccc(CNCc2ccc(-c3cccc(-c4nc5ccc(C(F)(F)F)cc5[nH]4)c3)cc2)cc1	100% (active)	54% (active)	8%	102% (active)	inactive	inactive	inactive	inactive
C[C@@H]1CC[C@H](NC(=O)[C@H](CC2CCCC2)NC(=O)N2CCNCC2)C(=O)CN1S(=O)(=O)c1ccccn1	19%	5%	-2%	84% (active)	inactive	inactive	inactive	inactive
COc1cc2nc(N3CCC(CNC(=O)c4cccc5cc[nH]c45)CC3)nc(N)c2cc1OC	24%	33%	-3%	98% (active)	inactive	inactive	inactive	inactive
COc1ccc(Nc2nc(C)cc(NC3CCCC3)n2)cc1	59% (active)	34%	0%	98% (active)	inactive	inactive	inactive	inactive
Cc1cccc2[nH]c(-c3cccc(-c4ccc(CN5CCN(CCO)CC5)cc4)c3)nc12	63% (active)	12%	-4%	101% (active)	inactive	inactive	inactive	inactive
COc1ccc(C)c(Nc2ccnc(Nc3cccc(-c4nc5ccccc5[nH]4)c3)n2)c1	35%	27%	-1%	98% (active)	inactive	inactive	inactive	inactive
O=[N+]([O-])c1cccc(C=NNc2ccnc3ccc(C(F)(F)F)cc23)c1	35%	-6%	-2%	96% (active)	inactive	inactive	inactive	inactive
